Gal4-VP16 FLuc = VP16 counterscreen qHTS for inhibitors of ROR gamma transcriptional activity; Drosophila S2 Gal4-VP16 UAS-luciferase, luminescence, 20 h; Potency, µM (series often up to 53.6 µM), inactives show at the highest dose activity, negative = inhibition, usual class: inhibitors; 310,000 tested, 3.5% active; AID 2546, 2010;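 also: Gal4-VP16 expression switched on by copper sulfate through the metallothionein promoter; potency is read from the fitted curve at half-maximal effect; % is scaled to controls: 0 for no effect and ±100 for the full control effect; nearly all actives have a fitted effect of over 50% in size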
RORg inh = qHTS for inhibitors of ROR gamma transcriptional activity. Drosophila S2 Gal4-RORgamma UAS-luciferase reporter, 20 h. Potency, µM (doses to about 53.6 µM), for the others: at the highest dose activity change, negative = inhibition, actives largely listed as inhibitors. 310,000 tested, 5.4% active. AID 2551, 2010; also: potency is read from the fitted curve at half-maximal effect; % is scaled to controls: 0 for no effect and ±100 for the full control effect; nearly all actives have a fitted effect of over 60% in size
Target sequence (P51450 whole entry, looked up, the tested form may be a part): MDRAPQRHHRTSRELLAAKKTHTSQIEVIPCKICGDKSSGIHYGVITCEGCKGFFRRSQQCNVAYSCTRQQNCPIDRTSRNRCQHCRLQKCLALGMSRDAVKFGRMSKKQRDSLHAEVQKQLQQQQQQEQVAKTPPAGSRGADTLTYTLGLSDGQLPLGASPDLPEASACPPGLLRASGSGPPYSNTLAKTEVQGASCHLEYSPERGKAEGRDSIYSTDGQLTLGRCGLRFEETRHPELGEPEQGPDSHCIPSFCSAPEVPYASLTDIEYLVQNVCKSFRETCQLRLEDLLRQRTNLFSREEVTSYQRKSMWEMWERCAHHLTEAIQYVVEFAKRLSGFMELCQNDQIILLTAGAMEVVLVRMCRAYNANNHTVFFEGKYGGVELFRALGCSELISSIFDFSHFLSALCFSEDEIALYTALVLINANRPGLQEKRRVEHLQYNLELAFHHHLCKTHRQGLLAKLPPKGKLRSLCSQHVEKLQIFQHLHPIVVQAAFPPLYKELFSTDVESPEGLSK
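Stably transfected Drosophila Schneider cells are the test system, with ROR gamma fused to Gal4 and luciferase under UAS control; luminescence is read after 20 hr of 700 uM copper sulfate induction at ambient temperature.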
SW480 rereplic = A quantitative high throughput screen for small molecules that induce DNA re-replication in SW480 colon adenocarcinoma cells; SW480 DNA re-replication, Hoechst DNA content imaging, 48 h; Potency, µM (top dose mostly 46.1 µM), for inactives: at the highest dose re-replication activation, usual class: activators; 340,000 tested, 1.8% active; also: potency is read from the fitted curve at half-maximal effect; % of control where 0% means no effect; nearly all actives have a fitted effect of over 55% in size
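Readout is total intensity of Hoechst-stained nuclei, excited at 405 nm and collected at 500-530 nm. Compound treatment lasted 48 hr at 37 C in 5% CO2 before staining.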
Giardia kill = Small Molecules that selectively kill Giardia lamblia: qHTS; Giardia lamblia trophozoite viability; activity change, % at 7.66 µM, hits read low; 340,000 tested, 0.15% active; AID 540267, 2011; in the data active = activity change below about -80%; inconclusive = between about -30% and that limit;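 also: parasites exposed to compound for two days anaerobically before the ATP read; % is scaled to controls: 0 for no effect and ±100 for the full control effect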
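Media and compound were dispensed first, then trophozoites at 100 cells/well; plates sat 48 hrs at 37 deg C without oxygen before ATP luminescence reagent was added and read after 15-30 min at room temperature.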
Chronic BCR inh = qHTS Assay to Find Inhibitors of Chronic Active B-Cell Receptor Signaling. ABC-DLBCL IkBa-CBG/CBR reporter, luminescence ratio, 4 h. 340,000 tested, 0.05% active. Potency, µM (top dose mostly 46.1 µM), inactives show top-dose activity change, negative = inhibition, actives largely listed as inhibitors. AID 493014, 2011; active = well fitted inhibition curve with a large enough effect in the signal ratio, with a control signal flat, not every such curve was filed as active; inconclusive = small, poorly fitted or top-dose-only effect, or effect the other way, or a change in a side signal; the % refers to the signal ratio;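 also: potency is read from the fitted curve at half-maximal effect; plate controls were basal doxycycline-induced cells for no effect and cells given 10 µM MG132 for full effect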
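Compounds up to 46 uM were incubated four hours with TMD8 cells whose green CBG68 luciferase is fused to IkappaBalpha; red CBR luminescence normalised the signal, and concentration-effect curves were fitted to fusion, red and ratio data.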
MCF10A rerep = A quantitative high throughput screen for small molecules that induce DNA re-replication in MCF 10a normal breast cells. MCF 10A DNA re-replication, Hoechst nuclear intensity, 48 h. Potency, µM (top dose mostly 46.1 µM), inactives show top-dose activity, positive = re-replication, most hits filed as activators. 350,000 tested, 2.9% active. AID 624296, 2012; also: potency is read from the fitted curve at half-maximal effect; % of control where 0% means no effect; nearly all actives have a fitted effect of over 50% in size
Starred values were filed as active, the others as inactive; ? = inconclusive; . = no result given; [ ] = another dose, or the depositor's remark. Most compounds without a hit are left out; they make up all but 8.3% or so of the library. Unless noted, calls follow the shape of the dose curve; as a rule, active = well fitted curve in the direction sought with a large enough effect; inconclusive = small, poorly fitted or top-dose-only effect, or another doubt; inactive = no such curve, though single readings can be large; an effect the other way counts as inactive or inconclusive.

SMILES	Gal4-VP16 FLuc	RORg inh	SW480 rereplic	Giardia kill	Chronic BCR inh	MCF10A rerep
CCNc1nnc(SCC(=O)c2c(N)n(C3CC3)c(=O)[nH]c2=O)s1	.	.	3%	-1	3%	-1%
CCOc1ccc(C(C)=O)cc1COC(=O)c1ccc2c(c1)NC(=O)CS2	.	.	3%	14	-20%	10%
O=C(COc1ccccc1)Nc1cccc(-c2nnc(-c3ccccc3)o2)c1	?	-31%	3%	-10	0%	29%
Cc1[nH]c2ccccc2c1C=NNC(=O)c1cc(-c2cccnc2)nc2ccccc12	.	.	-15%	25	-1%	?
CC1C/C(=N/N=C2/NC(=O)CS2)CC(C)(C)C1 (centres undefined)	5µM*	2.2µM*	-2%	-6	1%	0%
Cc1ccc(C(=O)c2sc3c(c2N)c(=O)[nH]c(=O)n3CCc2ccccc2)cc1	-8%	-1%	?	6	2%	9.2µM*
CCOc1cccc(NC(=O)c2cnccc2C(F)(F)F)c1	-11%	10%	-19%	-8	2%	23%
N=c1c(C(=O)NCc2ccc3c(c2)OCO3)cc2c(=O)n3ccccc3nc2n1Cc1cccnc1	-1%	-2%	15%	-2	-1%	15%
O=C(/C=C/c1ccco1)Nc1ccc2nc3n(c(=O)c2c1)CCCC3	-10%	15%	-8%	8	0%	?
CCCc1cc(=O)[nH]c2nnc(SCC(=O)Nc3cccc(NC(C)=O)c3)n12	.	.	?	-5	0%	?
Cn1ncc2c(Nc3cc(C(F)(F)F)ccc3Cl)ncnc21	.	.	.	.	-3%	.
Cc1ccc(C=NNC(=O)c2cc(-c3cccnc3)nc3ccccc23)o1	.	.	7.3µM*	-7	-14%	5.2µM*
COc1ccc(C(=O)Nc2nccs2)cc1[N+](=O)[O-]	31%	6%[10 µM]	13%	8	16%	-3%
O=C(NC(=S)Nc1cccc(NC(=O)c2ccccc2Cl)c1)c1cccs1	?	11µM*	-7%	-7	?	1%
COc1cc(N=Nc2cccc(S(N)(=O)=O)c2)c2ccccc2c1N	-1%	11µM*	14%	5	?	?
O=[N+]([O-])c1cc(/C=N/N/C(=N/c2ccccn2)c2ccccn2)ccc1O	4.5µM*	1.4µM*	?	-29	?	?
CCN(CC)CCCNC(=O)c1sc2ncn(CC(=O)Nc3ccc(C)c(Cl)c3)c(=O)c2c1C	5%	-39%	18µM*	9	?	-7%
COc1cc(Cl)c(C)cc1NC(=O)c1cccc(OC)c1OC	0%	23%	?	-24	3%	?
Cc1ccc(-c2nnn3c2nc(Cl)c2ccccc23)cc1	-14%	15%	?	-15	?	4.1µM*
CC1CC(=O)c2c(cc3c(-c4c(O)cc(O)c5c(O)c6c(cc45)OC(C)CC6=O)c(O)cc(O)c3c2O)O1 (centres undefined)	13µM*	5µM*	6.5µM*	?	?	?
COc1ccc2nc(NC(C)=O)sc2c1	-1%	2%	-4%	-20	-13%	16%
CCOC(=O)C1CCN(c2ccc(-c3cccs3)nn2)CC1	0%	4%	-5%	-7	0%	1%
Cc1ccc(NC(=O)Cn2cnc3sc(C(=O)NCCN(C)C)c(C)c3c2=O)cc1Cl	-8%	-25%	.	.	?	.
COc1cc(/C=C(\C#N)c2nc3ccccc3[nH]2)cc(Br)c1OCc1ccccc1	?	?	18µM*	-6	1%	18µM*
O=[N+]([O-])c1cncn1CCN1CCOCC1	.	.	0%	-91*	.	0%

Compound activity deposited in PubChem BioAssay by National Center for Advancing Translational Sciences (NCATS).
